NPC1 promoter act = qHTS Assay for NPC1 Promoter Activators | Huh7 NPC1 promoter luciferase reporter, 24 h | Potency, µM (series often up to 9.22 µM), for the others: at the highest dose activation, usual class: activators | 2.4% of 320,000 active; further: % of control where 0% means no effect; nearly all actives have a fitted effect of over 60% in size
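Huh7 cells stably carrying NPC1 promoter–luciferase, plated in Opti-MEM with 10% FBS for 2 h, were exposed to compound in DMSO for 24 h at 37 °C; luciferase reagent was added for 10 min and luminescence read.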
FLuc counter = qHTS profiling assay for firefly luciferase inhibitor/activator using purifed enzyme and Km concentrations of substrates (counterscreen for miR-21 project); Luciferin 4-monooxygenase (Photinus pyralis), P08659; purified FLuc, Km substrates, luminescence inhibition; Potency, µM (series often up to 57.5 µM), for the others: top-dose activity change, negative = inhibition, most hits filed as inhibitors; 6.9% of 360,000 active;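 further: plate controls were vehicle for no effect and reference inhibitor for full effect; nearly all actives have a fitted effect of over 55% in size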
Target sequence (P08659 whole entry, looked up): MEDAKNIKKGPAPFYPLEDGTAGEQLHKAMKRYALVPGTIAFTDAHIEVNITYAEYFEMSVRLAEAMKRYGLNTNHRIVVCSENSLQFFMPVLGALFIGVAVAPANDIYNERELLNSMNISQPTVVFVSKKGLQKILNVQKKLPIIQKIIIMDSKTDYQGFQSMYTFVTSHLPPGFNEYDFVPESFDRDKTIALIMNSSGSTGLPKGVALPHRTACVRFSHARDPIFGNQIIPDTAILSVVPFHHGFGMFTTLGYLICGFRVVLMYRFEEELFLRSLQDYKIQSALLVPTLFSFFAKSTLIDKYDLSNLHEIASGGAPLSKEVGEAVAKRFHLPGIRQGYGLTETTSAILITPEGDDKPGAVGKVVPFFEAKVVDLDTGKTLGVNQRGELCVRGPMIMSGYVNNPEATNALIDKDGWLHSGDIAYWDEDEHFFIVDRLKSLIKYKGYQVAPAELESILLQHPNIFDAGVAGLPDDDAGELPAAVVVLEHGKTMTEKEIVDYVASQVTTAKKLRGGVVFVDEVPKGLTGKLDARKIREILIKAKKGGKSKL
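Purified P. pyralis luciferase, 10 nM final, with Km-level 10 uM D-luciferin and 10 uM ATP in 50 mM Tris acetate pH 7.5, 10 mM Mg acetate, 0.01% Tween-20, 0.05% BSA; 6-point qHTS titration about 60 µM downward; luminescence read.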
ELG1 genotox = qHTS screen for small molecules that induce genotoxicity in human embryonic kidney (HEK293T) cells expressing luciferase-tagged ELG1; HEK293T ELG1-luciferase reporter, luminescence, 16 h; 1.3% of 330,000 active; Potency, µM (top dose mostly 46 µM), without a hit: at the top dose activity change, positive = activation, usual class: activators; further: % of control where 0% means no effect; nearly all actives have a fitted effect of over 60% in size
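After overnight (16 hr) compound treatment at 37 °C, ELG1-luciferase HEK293T cells were lysed with ONE-Glo; luminescence quantified 30 min later at room temperature.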
Luc counter = Counterscreen for Luciferase (Kinase-Glo TM) Inhibition. Kinase-Glo luciferase, ATP luminescence, 8 min. Luciferin 4-monooxygenase (Photuris pensylvanica), Q27757. 0.28% of 200,000 active. Potency, µM (series often up to 38.3 µM), for inactives: at the top dose activity change, negative = inhibition, actives largely listed as inhibitors; further: on the % scale 0 is the no-effect control and ±100 the full control effect; nearly all actives have a fitted effect of over 60% in size
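Kinase-Glo luciferase light output from ATP and luciferin was measured with 10 uM ATP, within the enzyme's linear range. Buffer: 50 mM imidazole pH 7.2, 50 mM KCl, 7 mM MgCl2, 0.01% Tween 20, 0.05% BSA; luminescence read after 8 min at ambient temperature.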
Rab9 promoter act = qHTS Assay for Rab9 Promoter Activators; Huh7 Rab9 promoter-luciferase reporter, luminescence, 24 h; Potency, µM (top dose mostly 9.22 µM), inactives show at the highest dose activation, negative = inhibition, usual class: activators; 2.8% of 320,000 active; AID 485297, 2010; further: % of control where 0% means no effect; nearly all actives have a fitted effect of over 60% in size
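Cell-based reporter: Huh7 stable for Rab9 promoter-driven luciferase, plated in reduced-serum medium with 10% FBS at 1500 cells/well, compound-treated 24 h at 37 °C, luminescence read after 10 min reagent.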
SMN2 splice up = qHTS Assay for Enhancers of SMN2 Splice Variant Expression. 2.8% of 210,000 active. AID 1458, 2008. Potency, µM (highest dose often 46.1 µM), without a hit: at the highest dose activity change, positive = activation, usual class: activators. HEK293 SMN2-luciferase splicing reporter, luminescence, 30-36 h; further: % of control where 0% means no effect; nearly all actives have a fitted effect of over 55% in size
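HEK293 cells carry an SMN2 minigene-luciferase reporter in which exon 7 inclusion puts luciferase in frame. Cells were seeded at 2000 cells/well, attached for 10-12 hours, then exposed to compounds for 30-36 hours at 37C before ONE-Glo luminescence.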
* hit, by the source's call; [ ] = remark or other dose. Shown are actives, neighbours in structure and some others; about 7.3% of the full set was active somewhere. The call rests on the fitted dose curve; in most records, active means well fitted curve in the direction sought with a large enough effect; inconclusive means small, poorly fitted or top-dose-only effect, or another doubt; inactive means no such curve, though single readings can be large; an effect the other way counts as inactive or inconclusive. Potency means the concentration at half of the fitted maximal effect.

For Cc1cc(/C=C2\C(=N)N3N=C(S(C)(=O)=O)SC3=NC2=O)c(C)n1Cc1ccccc1 the results were NPC1 promoter act -4%, FLuc counter 17µM*, ELG1 genotox 1%, Luc counter -2%, Rab9 promoter act -4% and SMN2 splice up -15%.
For Cc1ccc(C(=O)ON=C2CCN(c3ccc([N+](=O)[O-])cc3)CC2)cc1 the results were NPC1 promoter act 0%, FLuc counter 11µM*, ELG1 genotox -1%, Luc counter -6%, Rab9 promoter act 6% and SMN2 splice up -6%.
`CCc1nnc(NC(=O)CSc2ccc(-c3ccc(C)cc3)nn2)s1` gave NPC1 promoter act inconclusive, FLuc counter 2.4µM*, ELG1 genotox inconclusive, Luc counter -10%, Rab9 promoter act inconclusive and SMN2 splice up inconclusive.
COc1ccc(NC(=O)Nc2ccc3c(c2)CCC3)c(OC)c1 was read as NPC1 promoter act 4%, FLuc counter -3%, ELG1 genotox 12%, Luc counter 3%, Rab9 promoter act 10% and SMN2 splice up -7%.
For COc1ccc(CN(C)CC(=O)NC(=O)Nc2ccccc2F)cc1 the results were NPC1 promoter act -1%, ELG1 genotox -1% and Rab9 promoter act 14%.
Cc1csc(NC(=O)c2cc3c(C)nn(Cc4ccccc4Cl)c3s2)n1 was read as NPC1 promoter act -2%, FLuc counter 11µM*, ELG1 genotox -5%, Luc counter 12%, Rab9 promoter act -4% and SMN2 splice up -47%.
`Cc1nc(-c2nc(-c3c(C(=O)NN)noc3C)cs2)cs1` gave NPC1 promoter act 24%, FLuc counter 17µM*, ELG1 genotox 0%, Luc counter 0%, Rab9 promoter act inconclusive and SMN2 splice up inconclusive.
For Nc1cccnc1Sc1ccc([N+](=O)[O-])cn1 the results were NPC1 promoter act -4%, FLuc counter -12%, ELG1 genotox 1%, Luc counter 10%, Rab9 promoter act 3% and SMN2 splice up -2%.
Screening CCN(C(=O)Cn1nc(Cc2ccncc2)c2ccccc2c1=O)c1cccc(Cl)c1 returned FLuc counter 3% and SMN2 splice up 8%.
For CCOC(=O)C1CCCN(S(=O)(=O)c2ccc3ccccc3c2)C1 (centres undefined) the results were NPC1 promoter act -2%, FLuc counter 2%, ELG1 genotox -4% and Rab9 promoter act 0%.
CN(C)CCNC(=O)C(=O)NCC1OCCN1S(=O)(=O)c1ccc([N+](=O)[O-])cc1 (centres undefined) was read as NPC1 promoter act 1%, FLuc counter 2%, ELG1 genotox 0%, Luc counter -2%, Rab9 promoter act -2% and SMN2 splice up -9%.
For COc1ccc(N=Nc2nc3ccc(Br)cc3n2C)cc1 the results were NPC1 promoter act 2.8µM*, FLuc counter 0.38µM*, ELG1 genotox 13%, Luc counter inconclusive, Rab9 promoter act 2.5µM* and SMN2 splice up inconclusive.
Screening CC(=O)Nc1cc(C)c2nc(NC(C)=O)sc2c1 returned NPC1 promoter act 24%, FLuc counter inconclusive, ELG1 genotox inconclusive and Rab9 promoter act 26%.
Screening CC(C)(C)c1ccc(OCC(=O)NNC(=S)NC(=O)c2ccccc2[N+](=O)[O-])c(Br)c1 returned NPC1 promoter act 1%, FLuc counter 27µM*, ELG1 genotox 4% and Rab9 promoter act -2%.
Screening COc1ccc(Cl)cc1NC(=O)Nc1ccccc1SC returned NPC1 promoter act -1%, FLuc counter 6%, ELG1 genotox 10%, Luc counter -2%, Rab9 promoter act -4% and SMN2 splice up -4%.
CC1=NN(c2ccc(C)cc2)C(=O)/C1=C\c1ccc(Br)s1 was read as NPC1 promoter act 2%, FLuc counter -13%, ELG1 genotox 14%, Luc counter -3%, Rab9 promoter act 8% and SMN2 splice up 7%[1.84 µM].
`Cc1cc(C(=O)OCC(=O)Nc2cc(S(=O)(=O)N(C)C)ccc2C)c2ccccc2n1` gave NPC1 promoter act -1%, FLuc counter -1%, ELG1 genotox -6%, Luc counter 0%, Rab9 promoter act -5% and SMN2 splice up 9%.
Screening CCn1cc(C(=O)NC2CCC(C)CC2)c(=O)c2cc(S(=O)(=O)N3CCCCC3)ccc21 (centres undefined) returned NPC1 promoter act inconclusive, FLuc counter 21µM*, ELG1 genotox 9%, Luc counter -2%, Rab9 promoter act inconclusive and SMN2 splice up 13µM*.
For CCOC(=O)c1csc(NC(=O)C2=COCCO2)n1 the results were NPC1 promoter act 2.5µM*, FLuc counter 15µM*, ELG1 genotox 9.2µM* and Rab9 promoter act 2.8µM*.
O=C(CCOc1ccccc1)Nc1ccccc1 was read as NPC1 promoter act 20%, FLuc counter inconclusive, ELG1 genotox 10%, Luc counter 6%, Rab9 promoter act 16% and SMN2 splice up -8%.
For CCn1cc(Br)c(C(=O)Nc2ccc(Cl)c(Cl)c2)n1 the results were NPC1 promoter act inconclusive, FLuc counter inconclusive, ELG1 genotox inconclusive, Luc counter 3%, Rab9 promoter act 3.5µM* and SMN2 splice up inconclusive.
`CC(C)CCNC(=O)C1CC(c2ccc(C(F)(F)F)cc2)=NO1` (centres undefined) gave NPC1 promoter act -3%, FLuc counter -7%, ELG1 genotox 5% and Rab9 promoter act 3%.
For Cc1ccc2oc(-c3ccc(C)c(NC(=O)C(C)(C)Oc4ccc(Cl)cc4)c3)nc2c1 the results were FLuc counter 3.8µM* and SMN2 splice up inconclusive.
`Cc1ccc(-c2nnc3ccc(SCC(=O)N4CCc5ccccc54)nn23)cc1` gave NPC1 promoter act -3%, FLuc counter 0%, ELG1 genotox 11%, Luc counter 0%, Rab9 promoter act -1% and SMN2 splice up -14%.
`CN(CC(=O)Nc1cccc(F)c1)C(=O)c1cc(-c2ccco2)nc2ccccc12` gave NPC1 promoter act -5%, FLuc counter inconclusive, ELG1 genotox -24% and Rab9 promoter act -5%.
`O=C1OC2(CCCC2)OC(=O)C1=Cc1c[nH]c2ccccc12` gave NPC1 promoter act 1.1µM*, FLuc counter -5%, ELG1 genotox inconclusive, Luc counter -3% and Rab9 promoter act 0.89µM*.
